According to PubChem BioAssay (Tox21):
Inconclusive results are not listed. Activity calls are given as the source filed them. Unless noted, calls come from the whole dose curve; as a rule, active = well fitted curve in the direction sought with a large enough effect in the repeat runs; inconclusive = weak or mixed curves; inactive = no such curve, though single readings can be large; an effect the other way counts as inactive or inconclusive.

Legend:
[1] = qHTS assay to identify aromatase inhibitors - cell viability counter screen (AID 743084);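 note: cells stimulated with testosterone during compound exposure; nearly all actives have a fitted effect of over 55% in size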
[2] = target: Aryl hydrocarbon receptor (Homo sapiens) (UniProt P35869); assay: qHTS assay to identify small molecule that activate the aryl hydrocarbon receptor (AhR) signaling pathway (AID 743085);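 note: HG2L7.5c1 human HepG2 liver cells with stably integrated DRE-driven firefly reporter; series mostly up to about 70 µM; nearly all actives have a fitted effect of over 15% in size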
Chain of Aryl hydrocarbon receptor (Homo sapiens) (P35869 whole entry, looked up): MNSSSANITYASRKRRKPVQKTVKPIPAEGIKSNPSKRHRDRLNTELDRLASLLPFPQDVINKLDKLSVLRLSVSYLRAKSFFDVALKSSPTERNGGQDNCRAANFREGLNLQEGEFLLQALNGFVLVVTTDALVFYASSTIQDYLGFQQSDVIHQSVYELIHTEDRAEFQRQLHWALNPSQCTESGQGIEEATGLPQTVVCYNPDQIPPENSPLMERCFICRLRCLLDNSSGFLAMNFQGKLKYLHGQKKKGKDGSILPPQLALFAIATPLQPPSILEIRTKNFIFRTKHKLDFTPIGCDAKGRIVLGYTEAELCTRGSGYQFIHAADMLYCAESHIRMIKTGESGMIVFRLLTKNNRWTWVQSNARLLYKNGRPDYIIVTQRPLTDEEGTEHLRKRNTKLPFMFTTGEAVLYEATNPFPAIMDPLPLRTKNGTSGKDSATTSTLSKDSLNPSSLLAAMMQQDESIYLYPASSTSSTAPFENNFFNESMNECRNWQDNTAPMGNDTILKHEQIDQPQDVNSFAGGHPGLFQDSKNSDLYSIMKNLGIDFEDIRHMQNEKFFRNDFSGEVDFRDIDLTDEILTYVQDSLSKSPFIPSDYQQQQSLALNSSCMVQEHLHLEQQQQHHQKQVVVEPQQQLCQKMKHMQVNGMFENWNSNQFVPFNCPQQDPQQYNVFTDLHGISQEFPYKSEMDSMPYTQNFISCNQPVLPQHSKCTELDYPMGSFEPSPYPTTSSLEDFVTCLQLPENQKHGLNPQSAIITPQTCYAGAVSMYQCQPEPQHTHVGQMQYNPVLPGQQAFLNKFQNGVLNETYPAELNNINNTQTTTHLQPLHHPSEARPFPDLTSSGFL
How it was run: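 Cell line HG2L7.5c1 (human hepatoma, 20× DRE-luc). Plated, 5 h 37C, compound/DMSO added, 24 h 37C. CellTiter-Fluor 30 min 37C → fluorescence; then ONE-Glo 30 min RT → luminescence.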

[3] = qHTS assay to identify small molecule that activate the aryl hydrocarbon receptor (AhR) signaling pathway - cell viability counter screen (AID 743086);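 note: HepG2 liver cells carrying the AhR DRE luciferase reporter; series mostly up to about 70 µM; nearly all actives have a fitted effect of over 45% in size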
How it was run: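 HepG2-AhR-luc (HG2L7.5c1) cells, 4000/well, were preincubated 5 h at 37C, exposed to compound in qHTS format for 24 hr at 37C, then given CellTiter-Fluor for 30 min; viability was read as fluorescence in the reporter wells.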

[4] = target: Peroxisome proliferator-activated receptor gamma (Homo sapiens) (UniProt P37231); assay: qHTS assay to identify small molecule agonists of the peroxisome proliferator-activated receptor gamma (PPARg) signaling pathway (AID 743094; active = well fitted activation curve with a large enough effect in the signal ratio in the repeat runs, not every such curve was filed as active; the % refers to the signal ratio)
Chain of Peroxisome proliferator-activated receptor gamma (Homo sapiens) (P37231 whole entry, looked up): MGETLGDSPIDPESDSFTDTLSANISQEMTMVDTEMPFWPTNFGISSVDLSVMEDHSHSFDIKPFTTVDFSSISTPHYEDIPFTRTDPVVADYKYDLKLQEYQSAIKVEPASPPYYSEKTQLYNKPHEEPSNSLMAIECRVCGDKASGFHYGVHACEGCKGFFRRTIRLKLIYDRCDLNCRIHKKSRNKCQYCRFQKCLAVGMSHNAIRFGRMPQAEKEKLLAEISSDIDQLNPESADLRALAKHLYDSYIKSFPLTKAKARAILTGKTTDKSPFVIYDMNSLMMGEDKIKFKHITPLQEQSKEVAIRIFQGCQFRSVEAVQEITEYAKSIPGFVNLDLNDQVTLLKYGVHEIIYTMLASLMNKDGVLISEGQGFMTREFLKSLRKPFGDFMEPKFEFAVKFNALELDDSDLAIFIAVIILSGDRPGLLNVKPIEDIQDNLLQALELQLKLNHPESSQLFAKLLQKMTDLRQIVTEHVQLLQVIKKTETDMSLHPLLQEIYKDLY
How it was run: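 Agonism was assessed in a beta-lactamase reporter system, HEK293H cells with a stably integrated UAS-bla construct under PPARg control; the 17 h treatment at 37C preceded a 1 h room-temperature FRET substrate read.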

[5] = target: Peroxisome proliferator-activated receptor gamma (Homo sapiens) (UniProt P37231); assay: qHTS assay to identify small molecule antagonists of the peroxisome proliferator-activated receptor gamma (PPARg) signaling pathway (AID 743191; calls by dose curve; note: series mostly up to about 63 µM; nearly all actives have a fitted effect of over 30% in size)
How it was run: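 GeneBLAzer PPARg UAS-bla HEK293H cells carrying a UAS-driven beta-lactamase reporter were plated at 3000 cells/well, preincubated 5 h at 37C, then given compound for 17 h at 37C; LiveBLAzer B/G FRET substrate was read after 1 h at room temperature.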

[6] = qHTS assay to identify small molecule antagonists of the peroxisome proliferator-activated receptor gamma (PPARg) signaling pathway - cell viability counter screen (AID 743194); note: nearly all actives have a fitted effect of over 55% in size
How it was run: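 PPARg-UAS-bla HEK293H cells were plated, rested 5 h at 37 C, then treated with compounds plus rosiglitazone (50 nM final) for 17 h at 37 C; viability was then read by CellTiter-Glo luminescence after 30 min at room temperature.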

[7] = qHTS assay for small molecule agonists of the antioxidant response element (ARE) signaling pathway (AID 743202; active = well fitted activation curve with a large enough effect in the signal ratio in the repeat runs, not every such curve was filed as active; the % refers to the signal ratio)
How it was run: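 Following a 16 h, 37 C exposure of reporter HepG2 cells (ARE-driven beta-lactamase, 2,000 cells/well) to compounds, FRET substrate was applied for 2 h at room temperature and fluorescence intensity recorded.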

[8] = qHTS assay for small molecule agonists of the antioxidant response element (ARE) signaling pathway - cell viability counter screen (AID 743203; calls by dose curve; note: nearly all actives have a fitted effect of over 55% in size)
How it was run: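 ATP content via CellTiter-Glo luminescence served as the viability measure. Cells: ARE-bla HepG2, 2,000 per well. Exposure: 16 hrs, 37C/5% CO2.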

[9] = qHTS assay for small molecule activators of the heat shock response signaling pathway (AID 743210; active = well fitted activation curve with a large enough effect in the signal ratio in the repeat runs, with a control signal flat, not every such curve was filed as active; the % refers to the signal ratio; note: series mostly up to about 63 µM)
How it was run: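 Heat shock element–beta-lactamase HeLa reporter cells; qHTS with compounds for 5 h at 37 C; detection by FRET substrate fluorescence after 2.5 h at RT.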

[10] = qHTS assay to identify small molecule agonists of the peroxisome proliferator-activated receptor delta (PPARd) signaling pathway - cell viability counter screen (AID 743211); note: nearly all actives have a fitted effect of over 55% in size
How it was run: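 HEK293H PPARd-bla, 3000 cells/well; 5 h preincubation 37C/5% CO2; cpd in DMSO, 17 h 37C; B/G FRET substrate 2 h RT; CellTiter-Glo 30 min RT, luminescence.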

[11] = target: Peroxisome proliferator-activated receptor delta (Homo sapiens) (UniProt Q03181); assay: qHTS assay to identify small molecule agonists of the peroxisome proliferator-activated receptor delta (PPARd) signaling pathway (AID 743212; calls by dose curve)
Chain of Peroxisome proliferator-activated receptor delta (Homo sapiens) (Q03181 whole entry, looked up): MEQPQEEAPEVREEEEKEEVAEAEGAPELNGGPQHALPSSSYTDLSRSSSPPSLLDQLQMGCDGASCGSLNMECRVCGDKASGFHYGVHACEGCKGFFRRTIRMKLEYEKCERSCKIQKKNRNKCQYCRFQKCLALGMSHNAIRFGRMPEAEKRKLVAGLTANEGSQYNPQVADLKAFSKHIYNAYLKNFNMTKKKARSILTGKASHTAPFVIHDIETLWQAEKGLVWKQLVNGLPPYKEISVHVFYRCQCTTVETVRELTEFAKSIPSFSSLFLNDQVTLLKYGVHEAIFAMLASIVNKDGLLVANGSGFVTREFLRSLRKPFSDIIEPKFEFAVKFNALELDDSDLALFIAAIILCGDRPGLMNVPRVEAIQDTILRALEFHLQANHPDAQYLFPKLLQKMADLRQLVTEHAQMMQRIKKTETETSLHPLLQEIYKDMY
How it was run: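 Beta-lactamase reporter read by fluorescence (LiveBLAzer B/G FRET, 2 h, room temperature). Test agents, in DMSO, incubated at 37 C with PPARd-bla HEK293H cells.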

[12] = target: Peroxisome proliferator-activated receptor delta (Homo sapiens) (UniProt Q03181); assay: qHTS assay to identify small molecule antagonists of the peroxisome proliferator-activated receptor delta (PPARd) signaling pathway (AID 743215; active = well fitted inhibition curve with a large enough effect in the signal ratio in the repeat runs, not every such curve was filed as active; the % refers to the signal ratio;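 note: cells stimulated with agonist L165041 at 300 nM final during compound exposure; series mostly up to about 62 µM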)
How it was run: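 Here, a reporter line (HEK293H, beta-lactamase under a UAS) measures PPARd signaling. Compounds are tested against agonist L165041 at 300 nM final concentration over 17 h at 37 C, with fluorescence read after substrate.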

[13] = target: Bile acid receptor (Homo sapiens) (UniProt Q96RI1); assay: qHTS assay to identify small molecule antagonists of the farnesoid-X-receptor (FXR) signaling pathway (AID 743217; active = well fitted inhibition curve with a large enough effect in the signal ratio in the repeat runs, not every such curve was filed as active; the % refers to the signal ratio)
Chain of Bile acid receptor (Homo sapiens) (Q96RI1 whole entry, looked up): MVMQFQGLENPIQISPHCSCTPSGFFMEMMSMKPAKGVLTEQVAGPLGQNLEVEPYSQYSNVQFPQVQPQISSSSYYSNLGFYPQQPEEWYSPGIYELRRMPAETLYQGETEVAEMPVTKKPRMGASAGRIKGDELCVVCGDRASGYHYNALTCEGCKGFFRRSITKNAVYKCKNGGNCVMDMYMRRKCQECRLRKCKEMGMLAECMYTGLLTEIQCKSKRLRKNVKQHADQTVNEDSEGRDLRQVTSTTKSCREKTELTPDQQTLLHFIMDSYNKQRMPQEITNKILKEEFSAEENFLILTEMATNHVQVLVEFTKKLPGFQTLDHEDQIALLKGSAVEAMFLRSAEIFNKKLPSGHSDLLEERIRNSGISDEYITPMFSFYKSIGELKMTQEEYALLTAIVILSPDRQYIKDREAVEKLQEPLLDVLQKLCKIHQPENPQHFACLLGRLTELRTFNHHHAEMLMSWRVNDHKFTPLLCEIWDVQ
How it was run: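 Test compounds are pin-transferred onto FXR-bla HEK 293T cells, then chenodeoxycholic acid is added at 50 uM final. After 16 h at 37 °C, LiveBLAzer B/G substrate is applied for 2 h at room temperature and fluorescence read.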

[14] = qHTS assay to identify small molecule agonists of the farnesoid-X-receptor (FXR) signaling pathway - cell viability counter screen (AID 743218); note: nearly all actives have a fitted effect of over 45% in size
How it was run: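 Quantitative HTS counter screen measuring ATP-based viability via CellTiter-Glo luminescence in HEK 293T cells carrying a UAS-driven beta-lactamase reporter, after 16 h compound exposure at 37 C.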

[15] = target: Bile acid receptor (Homo sapiens) (UniProt Q96RI1); assay: qHTS assay to identify small molecule agonists of the farnesoid-X-receptor (FXR) signaling pathway (AID 743220; active = well fitted activation curve with a large enough effect in the signal ratio in the repeat runs, not every such curve was filed as active; the % refers to the signal ratio)
How it was run: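 FXR-UAS-bla HEK 293T cells carrying a UAS-driven beta-lactamase reporter were plated for 5 h at 37C/5% CO2, then exposed to DMSO-dissolved Tox21 10K compounds for 16 h at 37C. A LiveBLAzer B/G FRET substrate was loaded for 2 h at room temperature before fluorescence reading.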

[16] = qHTS assay to identify small molecule antagonists of the farnesoid-X-receptor (FXR) signaling pathway - cell viability counter screen (AID 743221; active = well fitted cell-killing curve with a large enough effect in the repeat runs, not every such curve was filed as active; note: nearly all actives have a fitted effect of over 50% in size)
How it was run: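 Luminescence from CellTiter-Glo measures cytotoxicity in GeneBLAzer FXR-UAS-bla HEK 293T cells. Cells were exposed to compounds with 50 uM chenodeoxycholic acid (final) for 16 h at 37 C, in wells also used for the reporter readout.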

[17] = target: Vitamin D3 receptor (Homo sapiens) (UniProt P11473); assay: qHTS assay to identify small molecule agonists of the vitamin D receptor (VDR) signaling pathway (AID 743222; calls by dose curve)
Chain of Vitamin D3 receptor (Homo sapiens) (P11473 whole entry, looked up): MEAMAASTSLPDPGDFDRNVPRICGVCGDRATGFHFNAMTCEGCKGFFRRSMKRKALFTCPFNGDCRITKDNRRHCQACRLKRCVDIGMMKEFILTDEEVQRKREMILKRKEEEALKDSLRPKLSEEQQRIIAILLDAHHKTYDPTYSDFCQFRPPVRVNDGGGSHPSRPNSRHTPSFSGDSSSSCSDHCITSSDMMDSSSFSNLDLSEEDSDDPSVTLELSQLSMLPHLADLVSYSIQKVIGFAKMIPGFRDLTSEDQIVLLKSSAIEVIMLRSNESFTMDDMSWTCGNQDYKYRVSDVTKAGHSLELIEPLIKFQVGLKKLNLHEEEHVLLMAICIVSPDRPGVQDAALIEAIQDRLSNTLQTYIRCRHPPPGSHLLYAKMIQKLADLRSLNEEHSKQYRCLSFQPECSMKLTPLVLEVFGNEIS
How it was run: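 Tox21 cell reporter format: VDR-bla line, 16 h compound exposure in 5% CO2 at 37C, then fluorescence intensity after 2 h with LiveBLAzer B/G FRET substrate.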

[18] = qHTS assay to identify small molecule antagonists of the peroxisome proliferator-activated receptor delta (PPARd) signaling pathway - cell viability counter screen (AID 743213); note: nearly all actives have a fitted effect of over 50% in size
How it was run: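 CellTiter-Glo was added to PPARd-bla HEK293H wells following 17 h compound treatment in the presence of 300 nM L165041. Luminescence was recorded after 30 min at room temperature.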

[19] = target: Vitamin D3 receptor (Homo sapiens) (UniProt P11473); assay: qHTS assay to identify small molecule antagonists of the vitamin D receptor (VDR) signaling pathway (AID 743223; active = well fitted inhibition curve with a large enough effect in the signal ratio in the repeat runs, not every such curve was filed as active; the % refers to the signal ratio)
How it was run: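 Antagonist mode uses 1alpha,25-dihydroxyvitamin D3 at 3 nM final as stimulus. VDR-bla cells receive compounds in DMSO, incubate 16 h at 37C, then a beta-lactamase FRET substrate for 2 h at room temperature before fluorescence measurement.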

[20] = qHTS assay for small molecule activators of the heat shock response signaling pathway - cell viability counter screen (AID 743209); note: nearly all actives have a fitted effect of over 50% in size
How it was run: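 Compounds dissolved in DMSO were added to overnight-plated HSE-bla HeLa cells and left 5 h at 37 C. Cell viability was quantified by luminescence using CellTiter-Glo.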

Measured: Potency

Nc1ccc(O)c(C(=O)O)c1
inactive: [1] | [2] | [3] | [4] | [5] | [6] | [7] | [8] | [9] | [10] | [11] | [12] | [13] | [14] | [15] | [16] | [17]

CC(O)CN(CCN(CC(C)O)CC(C)O)CC(C)O (centres undefined)
inactive: [1] | [2] | [3] | [4] | [5] | [6] | [7] | [8] | [9] | [10] | [11] | [18] | [12] | [13] | [14] | [15] | [16] | [17] | [19]

CCOc1ccc(NC(=O)CC(C)O)cc1 (centres undefined)
inactive: [1] | [2] | [3] | [4] | [5] | [6] | [7] | [8] | [20] | [9] | [10] | [11] | [18] | [12] | [13] | [14] | [15] | [16]

NC(=O)NC1NC(=O)NC1=O (centres undefined)
inactive: [1] | [2] | [3] | [4] | [5] | [6] | [7] | [8] | [20] | [9] | [10] | [11] | [12] | [14] | [16] | [19]

CC(O)CO (centres undefined)
inactive: [1] | [2] | [3] | [4] | [5] | [6] | [7] | [8] | [20] | [9] | [10] | [11] | [12] | [14] | [16] | [19]

O=C(O)CS
inactive: [1] | [2] | [3] | [4] | [5] | [6] | [7] | [8] | [20] | [9] | [10] | [11] | [18] | [12] | [14] | [16]

CCCNC(=O)NS(=O)(=O)c1ccc(Cl)cc1
inactive: [1] | [2] | [3] | [4] | [5] | [6] | [7] | [8] | [9] | [10] | [11] | [18] | [12] | [14] | [16]

Nc1ccc(S(=O)(=O)c2ccc(N)cc2)cc1
inactive: [1] | [2] | [3] | [4] | [5] | [6] | [7] | [8] | [9] | [10] | [11] | [18] | [12] | [13] | [14] | [15] | [16]
